Data published in PubChem BioAssay (NCATS).

Each molecule was assayed against Glucocorticoid receptor (Homo sapiens) (UniProt P04150) (assay: GR-GFP Redistribution (AID 450)). Conditions: U2OS GR-GFP nuclear translocation, laser cytometry, 2 h; series mostly up to 20.6 µM;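 active = compounds whose dose series gives a full or clear partial fitted curve of increased nuclear translocation; inconclusive = weak partial curve or effect only at the top dose; inactive = no dose-dependent translocation response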.
Potency is read from the fitted curve at half-maximal effect.

Glucocorticoid receptor (Homo sapiens), sequence (P04150 whole entry, looked up): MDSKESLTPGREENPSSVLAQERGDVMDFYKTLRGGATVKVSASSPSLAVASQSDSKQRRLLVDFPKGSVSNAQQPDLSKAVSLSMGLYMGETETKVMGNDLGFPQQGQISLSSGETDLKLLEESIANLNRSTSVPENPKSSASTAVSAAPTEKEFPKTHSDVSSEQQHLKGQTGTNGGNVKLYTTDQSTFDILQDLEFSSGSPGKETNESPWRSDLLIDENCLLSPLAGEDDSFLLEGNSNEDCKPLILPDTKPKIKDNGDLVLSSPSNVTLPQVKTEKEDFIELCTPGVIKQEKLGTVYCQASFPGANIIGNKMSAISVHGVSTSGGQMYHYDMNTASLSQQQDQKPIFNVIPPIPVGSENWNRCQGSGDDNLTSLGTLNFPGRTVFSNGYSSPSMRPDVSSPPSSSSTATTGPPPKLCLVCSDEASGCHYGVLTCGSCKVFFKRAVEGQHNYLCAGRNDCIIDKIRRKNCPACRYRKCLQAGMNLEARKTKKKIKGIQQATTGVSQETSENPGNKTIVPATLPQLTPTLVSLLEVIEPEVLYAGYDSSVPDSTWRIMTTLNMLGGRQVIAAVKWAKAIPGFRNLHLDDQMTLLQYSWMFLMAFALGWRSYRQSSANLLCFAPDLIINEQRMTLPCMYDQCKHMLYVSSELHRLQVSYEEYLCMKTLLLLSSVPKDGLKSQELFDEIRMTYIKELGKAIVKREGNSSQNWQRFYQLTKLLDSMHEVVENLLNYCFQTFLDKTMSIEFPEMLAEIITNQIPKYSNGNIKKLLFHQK

Potency, inactive:
CCOP(=O)(c1ccccc1)C1(C#N)CCCC1 (centres undefined) > 20.6 µM
c1cncc(Oc2cccc(Oc3cccnc3)c2)c1 > 20.6 µM
CC(=O)NC(=O)Nc1sc(=S)n(C)c1C > 20.6 µM
COc1ccccc1N(O)C1CC(=O)N(c2ccc(F)cc2)C1=O (centres undefined) > 20.6 µM
CCOc1ccc(C2CC(c3ccccc3)Nc3nc(N)nn32)cc1 (centres undefined) > 20.6 µM
O=C(O)C1[C@H]2C(=O)N(Cc3cccs3)C[C@]23C=C[C@H]1O3 (some centres undefined) > 20.6 µM
O=c1c(-c2ccc(Cl)cc2)[n+]([O-])c2ccccc2n1O > 20.6 µM
Cn1c(=O)c2c(nc(NCc3ccc4c(c3)OCO4)n2Cc2ccccc2Cl)n(C)c1=O > 20.6 µM
CCOC(=O)C(C)c1nc2ccccc2[nH]c1=O (centres undefined) > 20.6 µM
CC(NC(=O)Nc1ncccn1)(C(F)(F)F)C(F)(F)F > 20.6 µM
COc1cc(C2C(C#N)=C(N)Oc3cc(C)n(Cc4ccccn4)c(=O)c32)cc2c1OCO2 (centres undefined) > 20.6 µM
O=C1C(=O)N(CCN2CCOCC2)C(c2ccccn2)/C1=C(/O)c1ccc(F)cc1 (centres undefined) > 20.6 µM
COC(=O)c1ccc(C2/C(=C(\O)c3cccc(OC)c3)C(=O)C(=O)N2CCCN(C)C)cc1 (centres undefined) > 20.6 µM
O=C1C2ON(c3ccccc3)C(c3ccncc3)C2C(=O)N1c1ccc(Br)cc1 (centres undefined) > 20.6 µM
CCn1c(SCC(=O)NC2CCCCC2C)nnc1-c1ccc(OC)cc1 (centres undefined) > 20.6 µM
Cc1cc(C)n(C(=O)CNC(=O)c2cccs2)n1 > 20.6 µM
Cc1ccc(/C=c2\sc3n(c2=O)CN(c2ccc(Br)cc2)CN=3)o1 > 20.6 µM
CCOC(=O)c1c(CN2CCN(CCO)CC2)n(C)c2cc(Br)c(OC)cc12 > 20.6 µM
CCc1nc2c(sc3nc(N4CCOCC4)c4c(c32)CC(C)(C)OC4)c(=O)o1 > 20.6 µM
CCOC(=O)c1cc(CC)sc1NC(=O)C1CC1 > 20.6 µM
O=C1C2ON(c3ccccc3)C(c3cccnc3)C2C(=O)N1c1ccccc1 (centres undefined) > 20.6 µM
NC(=O)C(c1ccccc1)C1CCCC1 (centres undefined) > 20.6 µM
CCCC1C(c2ccc(OC)cc2)C(C#N)(C#N)C2(C#N)CC1(N)NC2=O (centres undefined) > 20.6 µM
CCN(CC)S(=O)(=O)c1ccc2c(c1)c(C(=O)O)cn2C > 20.6 µM
CC(NC(=O)Nc1nccs1)(C(F)(F)F)C(F)(F)F > 20.6 µM
N#C/C(C(=O)N1CCOCC1)=C1/SC(Cc2ccccc2)C(=O)N1c1ccccc1 (centres undefined) > 20.6 µM
COc1ccccc1C1C(C#N)=C(N)Oc2cc(C)n(Cc3ccccn3)c(=O)c21 (centres undefined) > 20.6 µM
Cc1cc(C)c(C#N)c(OCC(=O)c2ccccc2)n1 > 20.6 µM
CC(=O)C1=C(O)C(=O)N(c2ccc(Br)cn2)C1c1ccccc1F (centres undefined) > 20.6 µM
Cn1ncc(N=Cc2ccccc2O)c1C(=O)Nc1ccccc1 > 20.6 µM
CN(C)CCCNCCCCNC(=O)/C=N/O > 20.6 µM
COc1ccc(C(=O)NCC(=O)n2nc(C)cc2C)cc1OC > 20.6 µM
Cc1ccc(-c2ccccc2NC(=O)C2C3C=CC(C3)C2C(=O)O)o1 (centres undefined) > 20.6 µM
CCOc1nnnc2c1sc1nc(N3CCOCC3)c3c(c12)CC(C)(C)OC3 > 20.6 µM
O=C(O)CCCCCN1C(=O)CCC1=O > 20.6 µM
C=CCn1c(=S)[nH]c2ccccc2c1=O > 20.6 µM
N#CC1=C(C=Nc2ccccc2O)CCC1 > 20.6 µM
COC(=O)c1sccc1NC(=O)c1c(C)cc(=O)oc1C > 20.6 µM
COc1ccccc1N1CCN(CCOc2c(OC)cccc2OC)CC1 > 20.6 µM
